Results filed as inconclusive are left out. Activity calls are given as the source filed them. The calls were made as follows: active = hit-call score of the fitted dose curve at least 0.9, where 1 is the maximum; inconclusive = response in the unintended direction; inactive = score below 0.9. *1 amine or outer side, *2 acyl side, *3 side chain or, on linkers, in order; H or OH if unused. Where a SMILES comes first, the peptide text is derived from it. Bridges are numbered along the chain shown (N, C = ends). [ ]: non-standard residue; d: D form. The star is where a group is joined. X3 = NC1=N[C@@H]([C@H](N[*:1])C(=O)[*:2])C[C@H](O)N1; ΔAla(Z-3-ureido) = NC(=O)N/C=C(\N)C(=O)O; β3hOrn = NCCC[C@H](N)CC(=O)*; Dap = NC[C@H](N)C(=O)O
Experiments:
[1] = TOX21_p53_BLA_p2_viability: Viability Assessment in the Tox21 HCT-116 p53 Agonism Beta-lactamase Assay, Phase 2 (AID 2283591);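 also: compound exposure lasted 16 h at 37 °C; actives lower the ATP signal meaning cytotoxicity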
Summary of the method: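 HCT-116 p53-bla cells (4000/well) rested 5 h at 37C, then received compounds in DMSO (217-fold dilution) for 16 h at 37C, 5% CO2. After the CCF4 read, CellTiter-Glo was added; ATP luminescence was read after 30 min at room temperature.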

[2] = biological target: Cellular tumor antigen p53 (Homo sapiens) (UniProt P04637); assay: TOX21_p53_BLA_p2_ratio: Tox21 HCT-116 p53 Agonism Beta-lactamase Assay, Ratio, Phase 2 (AID 2283592)
Summary of the method: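 Human colon HCT116 cells with an inducible p53 beta-lactamase reporter are exposed to test chemicals for 16 h at 37C. Reporter induction is read as the 460/530 nm emission ratio after CCF4-AM loading, normalized to DMSO.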

[3] = TOX21_p53_BLA_p4_viability: Viability Assessment in the Tox21 HCT-116 p53 Agonism Beta-lactamase Assay, Phase 4 (AID 2283597);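 also: hits lower the luminescence signal meaning cytotoxicity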
Summary of the method: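 Luminescent ATP readout (CellTiter-Glo, 30 min, room temperature) in the same wells as the p53 bla ratio. HCT116 cells were treated for 16 h at 37C with DMSO-dissolved compounds.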

[4] = TOX21_p53_BLA_p5_viability: Viability Assessment in the Tox21 HCT-116 p53 Agonism Beta-lactamase Assay, Phase 5 (AID 2283600)
Summary of the method: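 Seeded cells (4000/well) settle 5 h before compound addition. Plates then incubate 16 h at 37C, receive FRET substrate for 2 h, and finally CellTiter-Glo, with luminescence measured after a 30 min room-temperature incubation.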

[5] = biological target: Cellular tumor antigen p53 (Homo sapiens) (UniProt P04637); assay: TOX21_p53_BLA_p5_ratio: Tox21 HCT-116 p53 Agonism Beta-lactamase Assay, Ratio, Phase 5 (AID 2283599)
Summary of the method: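 HCT-116 cells carrying a p53-inducible beta-lactamase reporter were seeded at 4000 cells/well and dosed after 5 h with compound in DMSO (217-fold dilution). After 16 h at 37C, CCF4-AM substrate was added for 2 h, and the 460/530 nm emission ratio was scored as gain-of-signal versus DMSO.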

[6] = biological target: Cellular tumor antigen p53 (Homo sapiens) (UniProt P04637); assay: TOX21_p53_BLA_p4_ratio: Tox21 HCT-116 p53 Agonism Beta-lactamase Assay, Ratio, Phase 4 (AID 2283601)
Summary of the method: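 HCT116 cells carrying an inducible beta-lactamase reporter were plated at 4000 cells/well, rested 5 h, then exposed to compounds in DMSO (217-fold dilution) for 16 h at 37C. CCF4-AM substrate was loaded 2 h at room temperature; 460/530 nm emission ratio scored gain-of-signal versus DMSO.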

Measured: outcome

Cellular tumor antigen p53 (Homo sapiens), sequence (P04637 whole entry, looked up): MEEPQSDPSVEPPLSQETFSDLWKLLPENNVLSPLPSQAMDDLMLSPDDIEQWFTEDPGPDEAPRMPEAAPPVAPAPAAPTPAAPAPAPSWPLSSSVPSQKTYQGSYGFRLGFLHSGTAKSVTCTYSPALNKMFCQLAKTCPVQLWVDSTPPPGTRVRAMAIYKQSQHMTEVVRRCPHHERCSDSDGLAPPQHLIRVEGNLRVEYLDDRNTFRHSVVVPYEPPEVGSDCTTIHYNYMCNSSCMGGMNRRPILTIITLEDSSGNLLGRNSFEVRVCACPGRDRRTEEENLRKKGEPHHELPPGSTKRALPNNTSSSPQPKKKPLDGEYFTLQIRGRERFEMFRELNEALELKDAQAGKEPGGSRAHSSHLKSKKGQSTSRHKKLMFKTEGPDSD

CO/N=C(/C(=O)N[C@@H]1C(=O)N2C(C(=O)OCOC(=O)C(C)(C)C)=C(C)CS[C@H]12)c1csc(N)n1
inactive: [1] | [2] | [3] | [4]

O=C1N(c2ccccc2)c2ccccc2C1(Cc1ccncc1)Cc1ccncc1
not listed: [4]
inactive: all other assays above

O=C=Nc1ccc(Cl)c(Cl)c1
inactive: all assays above

COc1nc(N)nc2nc[nH]c12
inactive: [1] | [2] | [3] | [4]

CC(=O)c1cc(C)oc1C
inactive: all assays above

NC(=S)NC(N)=S
not listed: [5]
inactive: all other assays above

C=C1c2c(Cl)ccc(O)c2C(O)=C2C(=O)[C@]3(O)C(O)=C(C(N)=O)C(=O)[C@@H](N(C)C)[C@@H]3[C@@H](O)[C@H]12
inactive: [1] | [2] | [3] | [4]

O=C1NC(=O)[C@@]2(CCOc3ccc(F)cc32)N1
not listed: [5]
inactive: all other assays above

CN1CCCN=C1COC(=O)C(O)(c1ccccc1)C1CCCCC1 (stereo unspecified)
not listed: [4]
inactive: all other assays above

CC(=O)Oc1cccc(C(=O)O)c1OC(C)=O
not listed: [6]
inactive: all other assays above

c1ccc(CCNc2nc(-c3ccccc3)cs2)cc1
not listed: [6]
inactive: all other assays above

CCOc1cc(OCC)c(C(=O)CCC(=O)O)cc1OCC
not listed: [5]
inactive: all other assays above

CCCC(C)CC (stereo unspecified)
inactive: [1] | [2] | [3] | [4]

O=S(=O)(Cl)c1c(Cl)cccc1Cl
inactive: all assays above

Nc1ncnc(Nc2ccc(Cl)cc2)n1
inactive: all assays above

CC[C@H]1NC(=O)[C@@H](NC(=O)c2ncccc2O)[C@@H](C)OC(=O)[C@H](c2ccccc2)NC(=O)[C@@H]2CC(=O)CCN2C(=O)[C@H](Cc2ccccc2)N(C)C(=O)[C@@H]2CCCN2C1=O
not listed: [6]
inactive: all other assays above

CCCCCOC(=O)Nc1nc(=O)n([C@@H]2O[C@H](C)[C@@H](O)[C@H]2O)cc1F
inactive: all assays above

Nc1ccccn1
inactive: all assays above

CCCc1ncc(C[n+]2ccccc2C)c(N)n1
not listed: [5]
inactive: all other assays above

CCc1cn([C@H]2C[C@H](O)[C@@H](CO)O2)c(=O)[nH]c1=O
inactive: all assays above

C=CCCCCCCC=C
not listed: [5]
inactive: all other assays above

CCC(C)=NO[Si](C)(ON=C(C)CC)ON=C(C)CC
inactive: all assays above

CC1c2ccccc2CN1NC(=O)c1ccc(Cl)c(S(N)(=O)=O)c1 (stereo unspecified)
inactive: all assays above

COc1cc(-c2ccc(N=C=O)c(OC)c2)ccc1N=C=O
not listed: [4]
inactive: all other assays above

CC(COc1ccc(C(C)(C)C)cc1)OS(=O)OCCCl (stereo unspecified)
inactive: all assays above

CCNc1cc(O)ccc1C
not listed: [5]
inactive: all other assays above

CCC(=O)Nc1cccc(N)c1
inactive: [1] | [2] | [3] | [4]

CC(=O)[C@H]1CC[C@H]2[C@@H]3C[C@H](C)C4=CC(=O)CC[C@]4(C)[C@H]3[C@@H](O)C[C@]12C
inactive: [1] | [2] | [5]

NCCC[C@H](N)CC(=O)N[C@H]1CNC(=O)[C@H]([C@H]2C[C@H](O)NC(N)=N2)NC(=O)/C(=C/NC(N)=O)NC(=O)[C@H](CO)NC(=O)[C@H](CO)NC1=O (β3hOrn-[Dap]SS[ΔAla(Z-3-ureido)][X3]; lactam 1-C)
inactive: [1] | [2] | [3] | [6]

N[C@H](C(=O)O)c1ccc(O)cc1
not listed: [3]
inactive: all other assays above

CCC(C)(C)C
inactive: [1] | [2] | [3] | [6]
